Screening results as filed in PubChem BioAssay.
CBFb-RUNX1 inh – qHTS Assay for Compounds Blocking the Interaction Between CBF-beta and RUNX1 for the Treatment of Acute Myeloid Leukemia; Runt-related transcription factor 1 (Homo sapiens) + Core-binding factor subunit beta …; AlphaScreen CBFb-His/RUNX1-biotin binding, biochemical; Potency, µM (doses to about 59.8 µM), without a hit: at the highest dose activity, negative = inhibition, actives largely listed as inhibitors; 230,000 tested, under 10 active; further: % of control where 0% means no effect
Target sequence (Q01196 whole entry, looked up): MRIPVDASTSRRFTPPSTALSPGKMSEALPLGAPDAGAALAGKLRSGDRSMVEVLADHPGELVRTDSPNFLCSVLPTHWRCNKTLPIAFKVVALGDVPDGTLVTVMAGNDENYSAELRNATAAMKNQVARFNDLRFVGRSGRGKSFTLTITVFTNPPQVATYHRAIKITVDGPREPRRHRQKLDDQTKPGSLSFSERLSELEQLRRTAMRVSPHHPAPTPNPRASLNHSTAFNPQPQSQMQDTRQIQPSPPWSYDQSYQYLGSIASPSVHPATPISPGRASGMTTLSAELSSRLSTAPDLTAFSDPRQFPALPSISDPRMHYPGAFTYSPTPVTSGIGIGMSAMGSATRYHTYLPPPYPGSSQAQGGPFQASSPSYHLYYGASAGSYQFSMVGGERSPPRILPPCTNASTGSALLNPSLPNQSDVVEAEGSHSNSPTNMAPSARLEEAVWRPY
Target sequence (Q13951 whole entry, looked up): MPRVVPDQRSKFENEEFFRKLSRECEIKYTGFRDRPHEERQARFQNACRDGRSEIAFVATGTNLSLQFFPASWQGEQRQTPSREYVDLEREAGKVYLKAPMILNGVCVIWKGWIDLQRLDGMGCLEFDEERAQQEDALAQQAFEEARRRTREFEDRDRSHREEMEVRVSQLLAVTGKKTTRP
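Proteins preincubated together for 20 min at RT before compound addition; 15 min later, nickel and streptavidin beads were added and left 90 min prior to AlphaScreen measurement.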
VDR inhibitor – Inhibitors of the vitamin D receptor (VDR): qHTS | 400,000 tested, 0.93% active | Potency, µM, for inactives: max response, negative = inhibition, usual class: inhibitors | VDR-SRC2-3 peptide fluorescence polarization, 2 h | Vitamin D3 receptor (Homo sapiens), P11473; further: potency means the concentration at half of the fitted maximal effect; on the % scale 0 is the no-effect control and ±100 the full control effect
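Fluorescence polarization assay measuring small-molecule disruption of VDR binding to the coregulator peptide SRC2-3. Compounds were pin-transferred (23 nl) into the reagent mix and incubated 2 h at room temperature before reading.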
hERG WT inh – qHTS for Inhibitors of KCHN2 3.1: Wildtype qHTS | Voltage-gated inwardly rectifying potassium channel KCNH2 (Homo sapiens), Q12809 | U2OS, BacMam KCNH2, thallium flux FluxOr; active compounds read low | activity change, % at 1.84 µM | 340,000 tested, 0.37% active | AID 720551, 2013;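 active means maximum activity change below -70%; inconclusive means maximum activity change between -70% and -50%; inactive means maximum activity change above -50%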; further: on the % scale 0 is the no-effect control and ±100 the full control effect
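U2OS cells transduced with wild-type KCNH2 virus are loaded with FluxOr dye for 45 min, and thallium flux is measured in kinetic reads before and after stimulation buffer. Rate constants are normalized to DMSO controls.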
KCNH2 3.1 inh – qHTS for Inhibitors of KCHN2 3.1: Mutant qHTS. activity change, % (tested at about 1.8 µM). Potassium voltage-gated channel subfamily H member 2, brain isoform KCNH2 3.1 (human). 340,000 tested, 0.95% active. U2OS KCNH2 3.1, thallium flux FluxOr; active compounds read low;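 active means maximum activity change below -70%; inconclusive means maximum activity change from -70% to -50%; inactive means maximum activity change above -50%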;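 further: thallium influx rate constant from kinetic fluorescence after stimulation buffer; on the % scale 0 is the no-effect control and ±100 the full control effect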
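Thallium flux via FluxOr fluorescence (Red40 quencher, 45 min loading) in U2OS cells virally expressing the KCNH2 3.1 isoform (1.77 x 10^8 /mL virus, overnight at 37 C). Rate constants from 2-min kinetic reads post-stimulation, normalised to positive and negative controls.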
MBNL1-CUG inh – qHTS Assay for Inhibitors of MBNL1-poly(CUG) RNA binding; Muscleblind-like protein 1 (Homo sapiens), Q9NR56; TR-FRET MBNL1-His/biotin-(CUG)12 binding, 665/545 ratio; Potency, µM (titrated, usually from 57.5 µM), inactives show at the highest dose activity change, negative = inhibition, actives largely listed as inhibitors; 280,000 tested, 0.036% active; AID 2675, 2010; active means well fitted inhibition curve with a large enough effect in the signal ratio, with a control signal flat, not every such curve was filed as active; inconclusive means small, poorly fitted or top-dose-only effect, or effect the other way, or a change in a side signal; inactive means no such curve, though single readings can be large or run the other way; the % refers to the signal ratio; further: potency means the concentration at half of the fitted maximal effect; on the % scale 0 is the no-effect control and ±100 the full control effect
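Compounds (final 92 nM to 58 uM) are added to His-tagged MBNL1 and biotin-(CUG)12, then terbium anti-His antibody and streptavidin-XL665 (5 nM final). After 60 min at room temperature, the 665/545 nm ratio is read.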
PLK1 PBD inh – qHTS for Inhibitors of PLK1-PDB (polo-like kinase 1 - polo-box domain): Primary Screen; Serine/threonine-protein kinase PLK1 (Homo sapiens), P53350; Plk1 PBD binding of FITC phosphopeptide, fluorescence polarization; Potency, µM, without a hit: max response, negative = inhibition, hits mostly inhibitors; 360,000 tested, 2.8% active; further: potency means the concentration at half of the fitted maximal effect; series mostly up to about 57 µM; on the % scale 0 is the no-effect control and ±100 the full control effect; nearly all actives have a fitted effect of over 65% in size
* hit, by the source's call; ? = inconclusive; · = not tested or not shown; [ ] = remark or other dose. Sampled rows, rich in hits. Any-hit rate of the full collection: about 3.8%. Unless noted, the call rests on the fitted dose curve; in most records, active means well fitted curve in the direction sought with a large enough effect; inconclusive means small, poorly fitted or top-dose-only effect, or another doubt; inactive means no such curve, though single readings can be large; an effect the other way counts as inactive or inconclusive.

SMILES	CBFb-RUNX1 inh	VDR inhibitor	hERG WT inh	KCNH2 3.1 inh	MBNL1-CUG inh	PLK1 PBD inh
Cc1cc(=O)n2nc(N3CCC(C(=O)Nc4ccc(C(C)C)cc4)CC3)sc2n1	·	3.2%	·	·	·	·
COc1ccc(N2CCN(c3cc(C)c4cccc(C)c4n3)CC2)cc1	6.3%	-3.9%	-9.2	-0.7	·	2.1%
O=C(Nc1nc(=O)n(C(=O)C2CC2)s1)c1ccccc1	9.5%	50.1µM*	-7.7	-7.5	?	-5.2%
O=C1CC(c2ccc3c(c2)OCCO3)Oc2ccc([N+](=O)[O-])cc21 (stereo unspecified)	·	20µM*	-17.8	-6.3	19.7%	-16.7%
CC(=O)c1ccc(N2Cc3ccccc3/C2=N\C(=O)Nc2ccccc2)cc1	3.4%	-3.1%	6.3	-6.1	-2.9%	-8.4%
O=C(O)c1cc(N/N=C/c2c(O)ccc3ccccc23)ccc1Cl	·	?	-2.8	-1.1	16.7%	16.8µM*
COC(=O)c1ccc(NC(=S)NNC(=O)CC(C)C)cc1	5.5%	-19.9%	-8.8	10.6	-12.3%	26.7µM*
CC(=O)NCCNc1ncnc2ccc(-c3ccoc3)cc12	·	39.8µM*	·	·	·	·
O=[N+]([O-])c1cc(-c2ncccn2)c([N+](=O)[O-])s1	-16.8%	35.5µM*	16.1	-8.0	?	2.67µM*
NNC(=O)c1cccn(Cc2ccc(Cl)cc2Cl)c1=O	·	20.5%	-87.7*	-6.3	-1.0%	-13.0%
COc1ccc(/C=C2/SC(=S)N(NS(=O)(=O)c3ccc(C)cc3)C2=O)cc1	·	-7.8%	6.2	0.0	0.3%	23.8µM*
CCCCn1cc(S(=O)(=O)c2ccc(CC)cc2)c(=O)c2cc(F)c(N3CCCC(C)C3)cc21 (stereo unspecified)	·	8.5%	·	·	·	·
Cn1nnnc1SCC(=O)N1CCc2ccccc21	1.8%	12.0%	-1.9	2.1	-3.6%	-15.7%
O=[N+]([O-])c1ccccc1S(=O)(=O)N1CCCCC1	-8.7%	-20.0%	1.7	2.6	·	26.7µM*
CCC(=O)N1c2ccc(S(=O)(=O)N3CCN(c4ccccc4)CC3)cc2CC1C (stereo unspecified)	·	-14.9%	·	·	·	·
COc1cc(Cl)c(NC(=O)CN2C(=O)c3cccnc3Sc3ccccc32)c(OC)c1	·	-5.4%	·	·	·	·
O=C(c1cc(=O)[nH]c2ccccc12)N1CCN(S(=O)(=O)c2ccc3ccccc3c2)CC1	-2.5%	-7.2%	1.4	2.2	1.8%	-4.3%
COc1ccc(C)cc1S(=O)(=O)Nc1cccc(-c2ccc(N3CCCCCC3)nn2)c1	·	?	4.1	5.3	87.3%	16.8µM*
O=c1c(-c2ccccc2)nc2cnc(N3CCNCC3)nc2n1C1CC1	·	-15.3%	·	·	·	·
CCOC(=O)c1ccc(NS(=O)(=O)c2cc3c(cc2C)NC(=O)CO3)cc1	·	-10.8%	-9.3	-6.6	1.6%	29.9µM*
O=S(=O)(O)c1cc(O)c2c(N=Nc3ccc(Nc4ccccc4)c4c(S(=O)(=O)O)cccc34)cc(S(=O)(=O)O)cc2c1	·	39.8µM*	·	·	·	·
CC(C)C[C@H]1CN=C(Nc2ccccc2)N1CCCC1CCCC1	·	-23.1%	-91.5*	11.0	9.3%	-22.0%
CC(C)N(C)CCOC(=O)c1ccccc1Cl	0.3%	-2.3%	2.2	-5.3	·	-9.7%
Nc1ccc(C(=O)N/N=C/c2cn(Cc3ccc(F)cc3)c3ccccc23)cc1	·	-5.1%	-14.5	-0.3	2.9%	-2.9%
Cc1ccc(-c2noc(CN(C3CCCCC3)S(=O)(=O)c3ccc(F)cc3)n2)cc1	·	11.8%	·	·	·	·
SMILES	CBFb-RUNX1 inh	VDR inhibitor	hERG WT inh	KCNH2 3.1 inh	MBNL1-CUG inh	PLK1 PBD inh
O=[N+]([O-])c1ccc(N2CCN(C(=S)c3cccc([N+](=O)[O-])c3)CC2)cc1	-5.4%	?	-42.0	-101.5*	14.9%	2.38µM*
CCCC(=O)Nc1ccc(-c2ccc(NC(=O)CCC)cc2)cc1	1.1%	0.8%	-11.6	5.1	?	1.8%
CCCN1CCC(=O)N(C(CSc2ccc(Br)cc2)CC(C)C)CC1 (stereo unspecified)	11.2%	-29.0%	·	·	·	·
COC(=O)Cn1c(=O)c2c(nc(Br)n2Cc2ccccc2Cl)n(C)c1=O	-1.3%	11.2%	-9.8	1.3	6.2%	0.4%
COc1ccc(N2CC(C(=O)NCCc3ccc(OC)c(OC)c3)CC2=O)cc1 (stereo unspecified)	-0.7%	19.9%	-0.3	-6.8	-3.1%	0.4%
c1ccc2c(C[C@@H]3CNCCN3CCC34CC5CC(CC(C5)C3)C4)cccc2c1	·	-6.8%	-13.5	3.8	·	-15.5%
CCCCCCCCc1nc(SC(C)C(=O)O)n[nH]1 (stereo unspecified)	9.5%	7.7%	-6.8	-105.1*	-16.1%	-3.5%
COc1cc(/C=C2/C(=N)N3N=C(C(C)C)SC3=NC2=O)ccc1OS(=O)(=O)c1ccccc1	·	56.2µM*	-5.6	-17.1	0.4%	37.7µM*
CN1CCN(C(=O)c2ccc3c(c2)N(Cc2cccc(Cl)c2)C(=O)c2ccccc2S3(=O)=O)CC1	·	-7.0%	1.9	-1.5	-4.9%	26.7µM*
CC1(C)CCC(=O)N2CC[C@H]3C[C@H](OC(=O)Nc4ccc5c(c4)OCO5)C[C@@H]1[C@H]32	·	-6.5%	-9.9	-135.4*	0.6%	-11.8%
C=CCSc1nc2ccccc2c(=O)[nH]1	0.0%	15.6%	4.5	4.9	5.5%	0.6%
Cc1ccc(NC(=O)Cn2c(O)c(N=NS(=O)(=O)c3ccc(C)cc3)c3ccccc32)cc1	-0.1%	?	1.9	-8.9	0.2%	26.7µM*
COc1cc(Cl)c(C)cc1Nc1c2c(nc3ccccc13)CCC2	·	-17.3%	·	·	·	·
COc1ccccc1N1CCN(S(=O)(=O)c2c(C)sc3ncn(CC(=O)N(C)c4ccc(Cl)cc4)c(=O)c23)CC1	·	-8.9%	·	·	·	·
O=C(c1ccco1)N1CCN(S(=O)(=O)c2ccccc2[N+](=O)[O-])CC1	-0.5%	-9.9%	-3.1	9.7	8.9%	29.9µM*
